The results in this text go back to PubChem BioAssay (Tox21).

Where “and” joins values, the source holds several entries; their conditions need not be identical. Identical values can stand only once. Inconclusive results are not listed. Entries that show only a call come without a potency. A structure can be active in one record and inactive in another. Calls of active or inactive are those of the source. The call rests on the fitted dose curve; in most records, active means well fitted activation curve with a large enough effect in the repeat runs; inconclusive means weak or mixed curves; inactive means no such curve, though single readings can be large or run the other way. Positions of bridges follow the written chain, without caps; N, C: chain ends. Non-standard residues stand in square brackets, D forms with d. Residues, ends and D or L forms follow the SMILES beside them. *: point of attachment. X1 = CC[C@@H](C)[C@@H](N)C1=N[C@H](C(=O)*)CS1; d(aIle) = CC[C@H](C)[C@@H](N)C(=O)O; dOrn = NCCC[C@@H](N)C(=O)O
Potency means the concentration at half of the fitted maximal effect.

Sequence of Aryl hydrocarbon receptor (Homo sapiens) (P35869 whole entry, looked up): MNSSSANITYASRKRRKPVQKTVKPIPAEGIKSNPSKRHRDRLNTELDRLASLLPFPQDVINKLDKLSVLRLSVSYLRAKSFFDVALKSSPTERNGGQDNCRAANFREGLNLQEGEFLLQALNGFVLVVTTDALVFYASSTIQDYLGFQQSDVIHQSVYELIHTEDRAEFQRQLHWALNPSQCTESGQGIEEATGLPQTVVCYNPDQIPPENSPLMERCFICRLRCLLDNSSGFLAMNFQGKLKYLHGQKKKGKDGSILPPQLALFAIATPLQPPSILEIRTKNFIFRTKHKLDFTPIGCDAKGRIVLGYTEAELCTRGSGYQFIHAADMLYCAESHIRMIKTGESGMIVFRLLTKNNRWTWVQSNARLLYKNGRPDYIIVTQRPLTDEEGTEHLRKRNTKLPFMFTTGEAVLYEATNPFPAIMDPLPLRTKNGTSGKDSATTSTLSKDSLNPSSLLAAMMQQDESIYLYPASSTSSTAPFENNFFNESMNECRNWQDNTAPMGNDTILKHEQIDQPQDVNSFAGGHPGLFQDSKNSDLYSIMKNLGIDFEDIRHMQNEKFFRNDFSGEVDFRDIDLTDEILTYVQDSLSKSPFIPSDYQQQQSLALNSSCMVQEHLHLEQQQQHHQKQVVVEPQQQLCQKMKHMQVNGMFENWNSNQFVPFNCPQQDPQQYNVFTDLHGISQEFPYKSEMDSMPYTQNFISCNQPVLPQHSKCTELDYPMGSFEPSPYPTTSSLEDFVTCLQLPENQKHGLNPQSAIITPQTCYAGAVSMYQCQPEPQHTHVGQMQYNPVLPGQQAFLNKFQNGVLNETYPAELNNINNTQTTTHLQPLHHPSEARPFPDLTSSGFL

The target in this test is Aryl hydrocarbon receptor (Homo sapiens) (UniProt P35869). Kind of test: qHTS assay to identify small molecule that activate the aryl hydrocarbon receptor (AhR) signaling pathway (AID 743085). Further: nearly all actives have a fitted effect of over 15% in size.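 On activation: HG2L7.5c1 human HepG2 liver cells with stably integrated DRE-driven firefly reporter.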 The settings on record: HepG2 AhR-luc (HG2L7.5c1), luciferase, 24 h; series mostly up to 70.3 µM. The source says:
U.S. Tox21 Program National Center for Advancing Translational Sciences [NCATS] NIH Chemical Genomics Center [NCGC] U.S. Environmental Protection Agency [EPA] National Institutes of Environmental Health Sciences [NIEHS] National Toxicology Program [NTP] U.S. Food and Drug Administration [FDA] Tox21 Assay overview: The Aryl hydrocarbon Receptor (AhR), a member of the family of basic helix-loop-helix transcription factors, is crucial to adaptive responses to environmental changes. AhR mediates cellular responses to environmental pollutants such as aromatic hydrocarbons through induction of phase I and II enzymes but also interacts with other nuclear receptor signaling pathways. A cell based HepG2-AhR-luc assay (HG2L7.5c1 cell line, developed by Dr. Michael S. Denison, University of California at Davis, was used to assess the activation of AhR. HepG2 (human hepatocellular carcinoma) cells were stably transfected with an Ah receptor-responsive firefly luciferase reporter gene plasmid containing 20 dioxin responsive elements and luciferase reporter gene. Increased luciferase activity can be used to identify the compounds that induce AhR activation.
Tox21 Assay Protocol Summary: 4000 cells in 5 uL/well were dispensed into white wall/solid bottom 1536-well plates using a Multidrop Combi (Thermo Fisher Scientific Inc., Waltham, MA) dispenser. After the assay plates were incubated at 37C for 5 h, 23 nL of compound or DMSO vehicle was transferred to the assay plates by a pintool station (Kalypsys, San Diego, CA). The plates were incubated at 37C for 24 hr. After 1 ul/well of CellTiter-Fluor reagent (Promega, Madison, WI) was added into the assay plates using a Flying Reagent Dispenser (FRD) (Aurora Discovery, CA), the assay plates were incubated at 37C for 30 min. The fluorescence intensity in the plates was measured using a ViewLux plate reader (PerkinElmer, Shelton, CT), followed by the addition of 4 uL of ONE-Glo Luciferase Assay reagent (Promega) using an FRD (Aurora Discovery). After the assay plates were incubated at room temperature for 30 min, luminescence intensity was measured using a ViewLux plate reader (Perkin Elmer).
A general note: Quantitative high-throughput screening tests each substance at several concentrations.
Turning to `CN[C@H](CC(C)C)C(=O)N[C@H]1C(=O)N[C@@H](CC(N)=O)C(=O)N[C@H]2C(=O)N[C@H]3C(=O)N[C@H](C(=O)N[C@@H](C(=O)O)c4cc(O)cc(O)c4-c4cc3ccc4O)[C@H](O)c3ccc(c(Cl)c3)Oc3cc2cc(c3O[C@@H]2O[C@H](CO)[C@@H](O)[C@H](O)[C@H]2O[C@H]2C[C@](C)(N)C(O)[C@H](C)O2)Oc2ccc(cc2Cl)[C@H]1O` (stereo not given in full), the Potency result is “inactive”.

Turning to `CN1CCN(CCCN2c3ccccc3Sc3ccc(C(F)(F)F)cc32)CC1`, the Potency result was “inactive”.

`CCCCCCOC(=O)c1cccnc1`: the Potency result was “inactive”.

Consider `CCCOC(=O)c1ccc(O)cc1`, for which the Potency entry is “inactive and 23 µM (active)”.

Take `CC(C)(S)C(=O)N[C@@H](CS)C(=O)O`: the Potency entry was “inactive”.

Regarding `CCN(CC)CC#CCOC(=O)C(O)(c1ccccc1)C1CCCCC1` (stereo not given), the Potency entry is “inactive”.

Turning to `CC[C@@H](C)[C@@H](N)C1=N[C@H](C(=O)N[C@@H](CC(C)C)C(=O)N[C@@H](CCC(=O)O)C(=O)N[C@@H](C(=O)N[C@@H]2CCCCNC(=O)[C@@H](CC(N)=O)NC(=O)[C@@H](CC(=O)O)NC(=O)[C@@H](Cc3cnc[nH]3)NC(=O)[C@@H](Cc3ccccc3)NC(=O)[C@@H]([C@H](C)CC)NC(=O)[C@@H](CCCN)NC2=O)[C@@H](C)CC)CS1` (X1-LE[d(aIle)][dK][dOrn][dI][dF][dH][dD][dN]; lactam 4-C), the Potency entry is “inactive”.

`CC(C)=CCC/C(C)=C/CC/C(C)=C/CC/C=C(\C)CC/C=C(\C)CCC=C(C)C`: the Potency result was “inactive”.

Take `O=C(O)c1cc2cc(Cc3cccnc3)ccc2o1`: the Potency result was “inactive”.

With `O=C1c2ccccc2-c2n[nH]c3cccc1c23`, the Potency is 29.8 µM (active).

Consider `NCCO/C=C/[C@H](N)C(=O)O`, for which the Potency entry is “inactive”.

Turning to `CSCCC(N)C(=O)O` (stereo not given), the Potency result is “inactive”.

With `CN1[C@@H](CC(=O)c2ccccc2)CCC[C@H]1C[C@H](O)c1ccccc1`, the Potency result is “inactive”.

Take `C[N+]1(CCCCC[N+]2(C)CCCC2)CCCC1`: the Potency entry is “inactive”.

As for `Cc1cc(-c2ccc(N=Nc3ccc4c(S(=O)(=O)O)cc(S(=O)(=O)O)c(N)c4c3O)c(C)c2)ccc1N=Nc1ccc2c(S(=O)(=O)O)cc(S(=O)(=O)O)c(N)c2c1O`, the Potency result is “inactive”.

Regarding `C=N[C@@H](C(=O)N[C@@H]1C(=O)N2[C@@H]1SC(C)(C)[C@@H]2C(=O)O)c1ccccc1`, the Potency result was “inactive”.

Consider `CCSCC`, for which the Potency entry was “inactive”.

As to `O=[N+]([O-])c1ccc(O)c2ncccc12`, the Potency was 3.35 µM (active).

Turning to `O=C1CCC(c2ccccc2)(C2CCN(Cc3ccccc3)CC2)C(=O)N1` (stereo not given), the Potency entry was “inactive”.

Take `CN1CCN(CCCN2c3ccccc3Sc3ccc(Cl)cc32)CC1`: the Potency is 9.44 µM (active).

In the case of `C[C@]12O[C@H](C[C@]1(O)CO)n1c3ccccc3c3c4c(c5c6ccccc6n2c5c31)CNC4=O`, the Potency is 0.531 µM (active).

As to `CCC(=O)OC(OP(=O)(CCCCc1ccccc1)CC(=O)N1C[C@H](C2CCCCC2)C[C@H]1C(=O)O)C(C)C` (stereo not given in full), the Potency result was “inactive”.

In the case of `CN(C)CCC(O)(c1ccccc1)c1ccccc1Cl` (stereo not given), the Potency entry is “inactive”.

As to `CO/N=C(\C(=O)N[C@@H]1C(=O)N2C(C(=O)O)=C(C[N+]3(C)CCCC3)CS[C@H]12)c1csc(N)n1`, the Potency entry was “inactive”.

Take `NCC(O)CC(=O)O` (stereo not given): the Potency entry was “inactive”.

Consider `COc1cc(/C=C/C(=O)CC(=O)/C=C/c2ccc(O)c(OC)c2)ccc1O`, for which the Potency entry was “inactive”.

As for `CC(=O)OCC(=O)[C@@]1(O)CC[C@H]2[C@@H]3C[C@H](C)C4=CC(=O)C=C[C@]4(C)[C@H]3[C@@H](O)C[C@@]21C`, the Potency entry was “inactive”.

On to `CC(=O)N(C)C`, for which the Potency result was “inactive”.

As to `CSCC[C@H](NC(=O)[C@H](Cc1ccc(OS(=O)(=O)O)cc1)NC(=O)[C@@H](N)CC(=O)O)C(=O)NCC(=O)N[C@@H](Cc1c[nH]c2ccccc12)C(=O)N[C@@H](CCSC)C(=O)N[C@@H](CC(=O)O)C(=O)N[C@@H](Cc1ccccc1)C(N)=O`, the Potency entry was “inactive”.

On to `Cc1c(O)c(=O)ccn1C`, for which the Potency entry is “inactive”.

`C[C@@H]1C(=O)NC2=Nc3cccc(Cl)c3CN21`: the Potency result is “inactive”.

On to `Cc1cnc(C(=O)O)c[n+]1[O-]`, for which the Potency entry was “inactive”.

Regarding `CCCCCCCC/C=C\CCCCCCCC(=O)N(CCO)CCO`, the Potency entry is “inactive”.

For `O=P(O)(O)CP(=O)(O)O`, the Potency entry was “inactive”.

On to `O=C1CCC/C=C\CCCCCCCCCC1`, for which the Potency result was “inactive”.

In the case of `C(=C\c1ccncc1)/c1ccccc1`, the Potency was 23.7 µM (active) and 13.3 µM (active).

For `CC(C)(C)C(=O)OCC(=O)[C@H]1CC[C@H]2[C@@H]3CCC4=CC(=O)CC[C@]4(C)[C@H]3CC[C@]12C`, the Potency entry was “inactive”.

`NCC1CCC(C(=O)O)CC1` (stereo not given): the Potency entry is “inactive”.

As for `FC(F)(F)C(F)(F)C(F)(F)C(F)(F)C(F)(F)F`, the Potency entry was “inactive”.

As to `C[C@H](O)CN(C)C`, the Potency result was “inactive”.
